The source of these data is PubChem BioAssay.

Values without a mark were called inactive. Calls of active or inactive are those of the source.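 The calls were made as follows, unless noted: active = compound raises GLP1 secretion from the human gut endocrine cells, with no numeric limit stated; inactive = the rest.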

The first assay is described as follows: glucagon-like peptide 1 release enhancers, primary assay, NCI-H716 cell line, NPC library (AID 1117341). Also: reference of the scale not given here. Particulars: NCI-H716 cells, at 10 µM, hits give high values.
Turning to `Cc1cccc(C)c1NC(=O)CN1CCCC1=O`, the GLP1 secretion stimulation is -2.4%.

Regarding `CC(=O)[C@H]1CC[C@H]2[C@@H]3CC[C@H]4C[C@H](O)CC[C@]4(C)[C@H]3C(=O)C[C@]12C`, the GLP1 secretion stimulation was -1.7%.

For `CC(O)CN1CCN(CC(=O)[O-])CCN(CC(=O)[O-])CCN(CC(=O)[O-])CC1.[Gd+3]` (stereo not given), the GLP1 secretion stimulation is -4.3%.

For `CCCN1CCC[C@@H]2Cc3nc(N)ncc3C[C@H]21`, the GLP1 secretion stimulation was -2.2%.

Consider `CC(C)c1c(CN(C)C(C)Cc2ccccc2)n(C)n(-c2ccccc2)c1=O` (stereo not given), for which the GLP1 secretion stimulation is 3.9%.

Consider `Cn1c(CCCC(=O)O)nc2cc(N(CCCl)CCCl)ccc21`, for which the GLP1 secretion stimulation was -0.7%.

For the compound `CN1[C@@H]2CC[C@H]1CC(OC(=O)c1cc(Cl)cc(Cl)c1)C2` (stereo not given in full), the GLP1 secretion stimulation was 13.6%.

As for `O=[N+]([O-])c1ccc([As](=O)(O)O)cc1`, the GLP1 secretion stimulation was -5.4%.

For `COP(=O)(OC)OC=C(Cl)Cl`, the GLP1 secretion stimulation was -1.2%.

For the compound `FC(F)(F)c1cccc(C2=CCN(CCc3ccc4ccccc4c3)CC2)c1`, the GLP1 secretion stimulation is 3.7%.

Take `COc1ccc(CN2CCNCC2)c(OC)c1OC`: the GLP1 secretion stimulation is 0%.

On to `COP(=O)(OC)C(O)C(Cl)(Cl)Cl` (stereo not given), for which the GLP1 secretion stimulation is -3.2%.

Consider `C#C[C@]1(O)C=C[C@H]2[C@@H]3CCC4=CC(=O)CC[C@@H]4[C@H]3CC[C@@]21CC`, for which the GLP1 secretion stimulation is 3.4%.

Take `Cc1ncsc1CCCl`: the GLP1 secretion stimulation is -0.4%.

Take `C=CCN1C[C@H](C)N([C@H](c2ccc(C(=O)N(CC)CC)cc2)c2cccc(OC)c2)C[C@H]1C`: the GLP1 secretion stimulation was 5.2%.

Turning to `CCCCc1ccc(C(=O)O)nc1`, the GLP1 secretion stimulation is -1.2%.

For the compound `Cc1ccc(S(=O)(=O)N[C@@H](CCCCN)C(=O)CCl)cc1`, the GLP1 secretion stimulation was -1.9%.

On to `c1ccc(C2CC2)c(OCC2=NCCN2)c1`, for which the GLP1 secretion stimulation is 10.4%.

In the case of `Fc1ccc(C(OCCN2CCN(CCCc3ccccc3)CC2)c2ccc(F)cc2)cc1`, the GLP1 secretion stimulation was 7.4%.

As for `CC[N+](CC)(CC)CC`, the GLP1 secretion stimulation is -1.5%.

For the compound `O=c1n(Cl)c(=O)n(Cl)c(=O)n1Cl`, the GLP1 secretion stimulation is 0.8%.

Take `CCCCC/C=C\C/C=C\C/C=C\C/C=C\CCCC(=O)NCC(=O)O`: the GLP1 secretion stimulation is 5%.

Consider `COC[C@@H](NC(C)=O)C(=O)NCc1ccccc1`, for which the GLP1 secretion stimulation is -0.8%.

Regarding `CCOC(=O)CC(SP(=S)(OC)OC)C(=O)OCC` (stereo not given), the GLP1 secretion stimulation is 0.7%.

Turning to `C[C@]12CC[C@H](O)CC1=CC[C@@H]1[C@@H]2CC[C@]2(C)C(=O)CC[C@@H]12`, the GLP1 secretion stimulation was 1.9%.

Take `O=C(O)Cc1ccccc1`: the GLP1 secretion stimulation was -0.3%.

Regarding `CC(C)(C)OC(=O)c1ncn2c1[C@@H]1CCCN1C(=O)c1c(Br)cccc1-2`, the GLP1 secretion stimulation was -0.4%.

For the compound `NCC1(CC(=O)O)CCCCC1`, the GLP1 secretion stimulation was -1.7%.

`Cc1nnc2n1-c1sc(CCC(=O)N3CCOCC3)cc1C(c1ccccc1Cl)=NC2`: the GLP1 secretion stimulation was 0.4%.

On to `CCCC[N+]1(C)[C@@H]2CC(OC(=O)[C@H](CO)c3ccccc3)C[C@H]1[C@@H]1O[C@@H]12` (stereo not given in full), for which the GLP1 secretion stimulation is 0.9%.

As for `CNCC(=O)c1ccc(O)c(O)c1`, the GLP1 secretion stimulation is -4.7%.

As for `C[N+]1(C)[C@@H]2CC[C@H]1CC(OC(=O)C(CO)c1ccccc1)C2` (stereo not given in full), the GLP1 secretion stimulation was 2.8%.

As for `Clc1cccc(SC2CCNCC2)n1`, the GLP1 secretion stimulation is 0.9%.

As to `O=C(NC(=O)c1c(F)cccc1F)Nc1cc(Cl)c(OC(F)(F)C(F)C(F)(F)F)cc1Cl` (stereo not given), the GLP1 secretion stimulation is 2.3%.

Turning to `CC(C)NCC(O)c1ccc(N)c(C#N)c1` (stereo not given), the GLP1 secretion stimulation is 8.5%.

With `CN1C[C@@H](NS(=O)(=O)N(C)C)C[C@@H]2c3cccc4c3c(cn4C)C[C@H]21`, the GLP1 secretion stimulation is 4.1%.

In the case of `O=C1NCN(c2ccccc2)C12CCN(CC1COc3ccccc3O1)CC2` (stereo not given), the GLP1 secretion stimulation is 0.9%.

Regarding `COc1ccc(C(=O)c2c(C)n(CCN3CCOCC3)c3ccccc23)cc1`, the GLP1 secretion stimulation is 1.7%.

As to `N#CC(C#N)=Cc1ccc(O)c(O)c1`, the GLP1 secretion stimulation is -2.9%.

As to `O=C(O)c1ccc2[nH]cc(CCCCN3CC=C(c4ccccc4)CC3)c2c1`, the GLP1 secretion stimulation was -2%.

The next assay in a line: HCT116 colon cancer cell growth inhibition, primary screen, CellTiter-Glo luminescence, NPC library (AID 1117342;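 active = compounds that lower survival of HCT116 colon cancer cells in the luminescence readout, no numeric limit stated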). To be noted: at 20 µM (top of the series). Background: Cellular ATP, detected with luciferase, serves as a proxy for viable cell number.
Regarding `Cc1cccc(C)c1NC(=O)CN1CCCC1=O`, the inhibition of viability is 0.2%.

In the case of `CC(=O)[C@H]1CC[C@H]2[C@@H]3CC[C@H]4C[C@H](O)CC[C@]4(C)[C@H]3C(=O)C[C@]12C`, the inhibition of viability was 41.1%.

In the case of `CC(O)CN1CCN(CC(=O)[O-])CCN(CC(=O)[O-])CCN(CC(=O)[O-])CC1.[Gd+3]` (stereo not given), the inhibition of viability was 0.7%.

Consider `CCCN1CCC[C@@H]2Cc3nc(N)ncc3C[C@H]21`, for which the inhibition of viability was -3.2%.

In the case of `CC(C)c1c(CN(C)C(C)Cc2ccccc2)n(C)n(-c2ccccc2)c1=O` (stereo not given), the inhibition of viability is 50.3% (active).

Consider `Cn1c(CCCC(=O)O)nc2cc(N(CCCl)CCCl)ccc21`, for which the inhibition of viability is 6.5%.

As to `CN1[C@@H]2CC[C@H]1CC(OC(=O)c1cc(Cl)cc(Cl)c1)C2` (stereo not given in full), the inhibition of viability is 87.1% (active).

As to `O=[N+]([O-])c1ccc([As](=O)(O)O)cc1`, the inhibition of viability was -30.4%.

Regarding `COP(=O)(OC)OC=C(Cl)Cl`, the inhibition of viability is -1.53%.

Consider `FC(F)(F)c1cccc(C2=CCN(CCc3ccc4ccccc4c3)CC2)c1`, for which the inhibition of viability is 42.1%.

On to `COc1ccc(CN2CCNCC2)c(OC)c1OC`, for which the inhibition of viability is 19.3%.

`COP(=O)(OC)C(O)C(Cl)(Cl)Cl` (stereo not given): the inhibition of viability was -44.1%.

For the compound `C#C[C@]1(O)C=C[C@H]2[C@@H]3CCC4=CC(=O)CC[C@@H]4[C@H]3CC[C@@]21CC`, the inhibition of viability is 32.2%.

With `Cc1ncsc1CCCl`, the inhibition of viability was -3.1%.

Consider `C=CCN1C[C@H](C)N([C@H](c2ccc(C(=O)N(CC)CC)cc2)c2cccc(OC)c2)C[C@H]1C`, for which the inhibition of viability was 35%.

Take `CCCCc1ccc(C(=O)O)nc1`: the inhibition of viability is 25.9%.

`Cc1ccc(S(=O)(=O)N[C@@H](CCCCN)C(=O)CCl)cc1`: the inhibition of viability is -8.6%.

Turning to `c1ccc(C2CC2)c(OCC2=NCCN2)c1`, the inhibition of viability is 5.23%.

On to `Fc1ccc(C(OCCN2CCN(CCCc3ccccc3)CC2)c2ccc(F)cc2)cc1`, for which the inhibition of viability was 124% (active).

Consider `CC[N+](CC)(CC)CC`, for which the inhibition of viability was -13.1%.

Regarding `O=c1n(Cl)c(=O)n(Cl)c(=O)n1Cl`, the inhibition of viability is 13.9%.

As for `CCCCC/C=C\C/C=C\C/C=C\C/C=C\CCCC(=O)NCC(=O)O`, the inhibition of viability is 103% (active).

Consider `COC[C@@H](NC(C)=O)C(=O)NCc1ccccc1`, for which the inhibition of viability is 1.2%.

As to `CCOC(=O)CC(SP(=S)(OC)OC)C(=O)OCC` (stereo not given), the inhibition of viability was -0.33%.

For `C[C@]12CC[C@H](O)CC1=CC[C@@H]1[C@@H]2CC[C@]2(C)C(=O)CC[C@@H]12`, the inhibition of viability was -21.8%.

As for `O=C(O)Cc1ccccc1`, the inhibition of viability was -9.8%.

Turning to `CC(C)(C)OC(=O)c1ncn2c1[C@@H]1CCCN1C(=O)c1c(Br)cccc1-2`, the inhibition of viability is 26.5%.

As for `NCC1(CC(=O)O)CCCCC1`, the inhibition of viability is -3.4%.

For the compound `Cc1nnc2n1-c1sc(CCC(=O)N3CCOCC3)cc1C(c1ccccc1Cl)=NC2`, the inhibition of viability was 13.6%.

As for `CCCC[N+]1(C)[C@@H]2CC(OC(=O)[C@H](CO)c3ccccc3)C[C@H]1[C@@H]1O[C@@H]12` (stereo not given in full), the inhibition of viability is 3.4%.

Regarding `CNCC(=O)c1ccc(O)c(O)c1`, the inhibition of viability is 20.7%.

For the compound `C[N+]1(C)[C@@H]2CC[C@H]1CC(OC(=O)C(CO)c1ccccc1)C2` (stereo not given in full), the inhibition of viability is 12.1%.

Take `Clc1cccc(SC2CCNCC2)n1`: the inhibition of viability was 11.5%.

For the compound `O=C(NC(=O)c1c(F)cccc1F)Nc1cc(Cl)c(OC(F)(F)C(F)C(F)(F)F)cc1Cl` (stereo not given), the inhibition of viability was 35%.

In the case of `CC(C)NCC(O)c1ccc(N)c(C#N)c1` (stereo not given), the inhibition of viability is 12.2%.

For `CN1C[C@@H](NS(=O)(=O)N(C)C)C[C@@H]2c3cccc4c3c(cn4C)C[C@H]21`, the inhibition of viability was 36.4%.

Regarding `O=C1NCN(c2ccccc2)C12CCN(CC1COc3ccccc3O1)CC2` (stereo not given), the inhibition of viability was 17.3%.

In the case of `COc1ccc(C(=O)c2c(C)n(CCN3CCOCC3)c3ccccc23)cc1`, the inhibition of viability was 54% (active).

Take `N#CC(C#N)=Cc1ccc(O)c(O)c1`: the inhibition of viability is 55.1% (active).

In the case of `O=C(O)c1ccc2[nH]cc(CCCCN3CC=C(c4ccccc4)CC3)c2c1`, the inhibition of viability was 18.8%.
